A549 tox = A549 cytotoxicity, counter-screen for Nrf2 inhibitors; Potency, µM (doses to about 46 µM), for inactives: at the highest dose activity change, negative = cytotoxicity, hits mostly inhibitors; 0.16% of 390,000 active; A549 ARE-Fluc cells, CellTiter-Fluor viability, 18-24 h; note: % is set by controls: 0 for no effect and ±100 for the full control effect
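A549 ARE_Fluc cells in 5% FBS OPTI-MEM were exposed to compounds in concentration-response for 18-24 h at 37 deg C. Viability was read by CellTiter-Fluor fluorescence (Ex 405/Em 525) after 30 min, before the luciferase read.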
Mito fusion act = mitochondrial division inhibition or fusion activation. AID 485298. Potency, µM (doses to about 46.1 µM), inactives show at the top dose growth rescue (activation), most hits filed as activators. 0.23% of 320,000 active. S. cerevisiae fusion-defective mutant growth rescue, CellTiterGlo 48 h; note: % of control where 0% means no effect; nearly all actives have a fitted effect of over 45% in size
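Read-out: ATP-based luminescence (CellTiterGlo, 10 min ambient) reporting growth of fusion-defective ts yeast after 48 hours at 37C on glycerol/ethanol YPEG medium in the presence of compound.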
TrxR1 inh = inhibitors of rat thioredoxin reductase 1 | recombinant rTrxR1, NADPH fluorescence consumption, selenite substrate | AID 588453 | Potency, µM (highest dose often 114 µM), for inactives: at the highest dose activity change, negative = inhibition, hits mostly inhibitors | 1% of 390,000 active; note: % is set by controls: 0 for no effect and ±100 for the full control effect; nearly all actives have a fitted effect of over 65% in size
Target sequence (O89049 whole entry, looked up): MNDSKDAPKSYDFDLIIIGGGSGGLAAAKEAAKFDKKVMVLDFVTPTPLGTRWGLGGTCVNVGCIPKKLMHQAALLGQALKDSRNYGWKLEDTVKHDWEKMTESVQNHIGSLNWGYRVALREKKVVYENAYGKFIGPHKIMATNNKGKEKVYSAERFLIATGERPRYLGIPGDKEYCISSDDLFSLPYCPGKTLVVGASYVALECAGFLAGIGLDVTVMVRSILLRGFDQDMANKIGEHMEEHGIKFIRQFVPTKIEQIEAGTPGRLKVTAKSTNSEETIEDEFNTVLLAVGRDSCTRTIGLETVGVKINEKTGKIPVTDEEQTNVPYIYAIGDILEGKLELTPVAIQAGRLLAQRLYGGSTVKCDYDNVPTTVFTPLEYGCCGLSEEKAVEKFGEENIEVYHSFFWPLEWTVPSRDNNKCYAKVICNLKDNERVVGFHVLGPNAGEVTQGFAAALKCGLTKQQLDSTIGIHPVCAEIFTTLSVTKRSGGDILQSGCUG
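Rat TrxR1 (90 nM in the dispensed reagent) was pre-reduced with 400 uM NADPH for 5 min at room temperature, then incubated with compound for 15 min. After 400 uM selenite was added, NADPH fluorescence (Ex 340/Em 450 nm) was followed for 8 min.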
IDH1 R132H inh = blocks human mutant IDH1 R132H enzyme | IDH1-R132H enzyme, NADPH consumption, diaphorase/resazurin fluorescence | Potency, µM (titrated, usually from 76.6 µM), without a hit: at the highest dose activity change, negative = inhibition, hits mostly inhibitors | 0.093% of 390,000 active | AID 602179; note: % is set by controls: 0 for no effect and ±100 for the full control effect; nearly all actives have a fitted effect of over 65% in size
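IDH1-R132H (0.5 ug/mL) preincubated 30 min with compound, then NADPH (0.016 mM) and alpha-KG (2 mM) added; 80 min at RT, pH 7.5. Remaining NADPH coupled via diaphorase/resazurin to fluorescence (540/590 nm); concentration-response curves normalized to no-enzyme control.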
TrxR1 substrate = rat thioredoxin reductase 1 substrate activity | O89049 | purified TrxR1 substrate turnover, NADPH consumption readout | Potency, µM (highest dose often 114 µM), for the others: at the top dose activity change, negative = substrate turnover | 0.01% of 390,000 active | AID 588456; note: % is set by controls: 0 for no effect and ±100 for the full control effect; nearly all actives have a fitted effect of over 50% in size
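Rat TrxR1, dispensed at 90 nM, was prereduced with 400 uM NADPH (final) for 5 min at ~22 deg C, then incubated with compound 15 min before 400 uM selenite. A first-read NADPH fluorescence drop versus no-compound background flagged substrates.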
Nrf2 inh = inhibitors of Nrf2 signaling; A549 ARE-Fluc reporter, luciferase luminescence, 18-24 h; Potency, µM (doses to about 46 µM), inactives show at the highest dose activity change, negative = inhibition, hits mostly inhibitors; 2.1% of 360,000 active; AID 504444; note: % is set by controls: 0 for no effect and ±100 for the full control effect; nearly all actives have a fitted effect of over 60% in size
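Concentration-response testing used A549 ARE_Fluc cells at 5000 cells/well. Following an 18-24 h compound incubation, viability was read by fluorescence (Ex 405/Em 525) and luciferase output by luminescence.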
Starred values were filed as active, the others as inactive; ? = inconclusive; . = not tested or not shown; [ ] = another dose, or the depositor's remark. A selection: hits, their analogues and other compounds. The true share with any hit is near 3.1%. Calls come from the whole dose curve; as a rule, active = well fitted curve in the direction sought with a large enough effect; inconclusive = small, poorly fitted or top-dose-only effect, or another doubt; inactive = no such curve, though single readings can be large; an effect the other way counts as inactive or inconclusive. Potency is the fitted concentration of half-maximal effect.

SMILES	A549 tox	Mito fusion act	TrxR1 inh	IDH1 R132H inh	TrxR1 substrate	Nrf2 inh
O=C(NCc1ccc2c(c1)OCO2)c1cccc(S(=O)(=O)N2CCCCC2)c1	-9%	-1%	18%	6%	1%	15µM*
Cc1nc(Nc2ccccc2Cl)sc1C(=O)Nc1ccccc1	-3%	16µM*	-22%	2%	-16%	-9%
COc1cccc(N2CCN(c3ncc4c(n3)CCN(Cc3ccc(Br)cc3)C4)CC2)c1	-15%	.	21%[57.1 µM]	9%	8%[57.1 µM]	.
CCN(CC)C(=O)c1sc2c(c1C)c(=O)n(-c1ccc(OC)cc1OC)c(=O)n2CC(=O)c1ccccc1	0%	3%	6%[11.4 µM]	-11%	-1%[11.4 µM]	-10%
Cc1noc(CN(C)c2ncnc3ccc(-c4ccc5c(c4)OCO5)cc23)n1	4%	.	.	.	.	10%
Cc1cccc(-n2ncc3c(N4CCN(c5ccccc5)CC4)ncnc32)c1	24%	-4%	7%[57.1 µM]	-2%	11%[57.1 µM]	.
CC(=O)Oc1cccc(N2C(=O)C3C4C=CC(C4=C(C)C)C3C2=O)c1 (stereo unspecified)	-4%	0%	40µM*	-1%	1%	-8%
Cc1cccc(C(=O)NCC(=O)N2CCN(c3ccc(Cl)cc3)CC2)c1	-1%	8%	7%	3%	13%	?
N#CC1=C(N)C(C#N)(C#N)C(c2cccnc2)C2CN(C(=O)OCc3ccccc3)CC=C12 (stereo unspecified)	-5%	1%	?	52µM*	2%	?
CCOc1ccccc1NC(=O)Cn1nc(-c2ccco2)ccc1=O	20%	3%	32µM*	14%	3%	5%
CC(C)Cn1c(SC(C)C(=O)Nc2ccc3c(c2)OCCO3)nc2ccccc2c1=O (stereo unspecified)	-1%	-1%	28%	-5%	-4%[57.1 µM]	-21%
Cc1cccc(N(CC(O)CON=C2c3ccccc3-c3ccccc32)S(C)(=O)=O)c1 (stereo unspecified)	?	25%	21%	-2%	8%	18µM*
CCOC(=O)N1CCN(C(=O)c2ccc3c(c2)N(C)C(=O)/C(=C\c2ccc(OCC)c(OC)c2)S3)CC1	0%	17%	2%	-4%	-6%	-82%
CN(c1ccccc1)S(=O)(=O)c1cccc(NC(=O)c2ccc3ncsc3c2)c1	-21%	9%	9%	10%	-4%	16µM*
CCOC(=O)N1CCN(C(=O)c2ccc(N(C)S(=O)(=O)c3ccc(C)cc3)cc2)CC1	-11%	3%	6%	9%	-1%	23µM*
[2H]C(CCOS(N)(=O)=O)c1ccc(C(C)(C)C)cc1 (stereo unspecified)	-3%	11%	10%	11%	-8%	5.2µM*
CCCCCCCN(C(=O)CCl)c1ccccc1C	-7%	3%	79µM*	6%	0%	10%
O=C(N/N=C/c1cccc(Oc2ccccc2)c1)c1cccc(Br)c1	0%[1.84 µM]	18%	21%	5%	8%	18µM*
CN(C)c1ccc(C(=O)Nc2c(C(=O)NC(C)(C)C)oc3ccccc23)cc1	2%	.	65%	-17%	18%	9%
CCC(=O)N1CCN(c2cc(N3CCCC3)c(F)cc2[N+](=O)[O-])CC1	2%	.	9%	2%	-8%	-25%
CCOc1ccc(NC(=O)CSc2nc3c(oc4ccccc43)c(=O)n2-c2cc(C)cc(C)c2)cc1	1%	.	31%	-8%	4%	6%
COc1ccc(NC(=O)c2cccc(N3C(=O)c4cccc([N+](=O)[O-])c4C3=O)c2)cc1	0%	0%	-8%	-19%	-9%	?
COc1ccc(Cl)cc1NC(=O)CCCn1c(=O)c2cccn2c2cccnc21	-1%	.	13%	-7%	0%	16µM*
CN(C(=O)COC(=O)c1ccc(Br)c([N+](=O)[O-])c1)c1c(N)n(Cc2ccccc2)c(=O)[nH]c1=O	-5%	-12%	40µM*	10%	-7%	-10%
COc1ccc(C(=O)Oc2cccc(Nc3ncnc4ccccc34)c2)cc1OC	-2%	11%	11%	4%	27%	?

From PubChem
